# Experimental data from the supplement of paper PMC8728848.
# This excerpt belongs to a sample that is enriched for the strongest signals.
# B1: Mermaid2 (Stilbonema majum) (protein)
# chain: MGSSHHHHHHSSGLVPRGSHMAASGWLRSPQGTVVKLYRRSLSWSKADEFCKDVDGRLVVDRTADMHLFLIKNVLKEKKSRVWVGLRRTAPHSRTWIWSDGTRQNEDDLNTNLWLRDEPNDAAGEEECALFMYSPWEKAWGLNDYLCRGGCRSYQFICEKGIR
# Tests used:
# Assay in all cases: glycan array binding signal (z-score within array); higher = stronger binding
# Conditions in all cases: glycan notation: IUPAC condensed, linker removed
# [1] = target: Fuc(a1-2)Gal(b1-3)GlcNAc(b1-3)[Neu5Ac(a2-6)Gal(b1-4)GlcNAc(b1-6)]Gal(b1-4)Glc
# Procedure, shortened: (§1)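 Negative Z-scores can be read as non-binding. The Z-score is calculated within each array and then averaged across arrays of one protein sequence at different concentrations or buffers and across linkers. Arrays, 3228 in all, were curated from the Consortium for Functional Glycomics database and kept only where the protein sequence was available.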
# [2] = target: Fuc(a1-2)Gal(b1-4)GlcNAc(b1-2)Man
# Procedure, shortened: as §1
# [3] = target: Fuc(a1-2)Gal(b1-4)GlcNAc(b1-3)Gal(b1-4)GlcNAc
# Procedure, shortened: as §1
# [4] = target: Fuc(a1-2)Gal(b1-4)[Fuc(a1-3)]GlcNAc
# Procedure, shortened: as §1
# [5] = target: Fuc(a1-2)Gal6S(b1-3)GlcNAc
# Procedure, shortened: as §1
# [6] = target: Fuc(a1-2)Gal6S(b1-3)GlcNAc6S
# Procedure, shortened: as §1
# [7] = target: Fuc(a1-2)[Gal(a1-3)]Gal(b1-4)Glc
# Procedure, shortened: as §1
# [8] = target: Fuc(a1-2)[Gal(a1-3)]Gal(b1-4)GlcNAc(b1-3)[Fuc(a1-2)[Gal(a1-3)]Gal(b1-4)GlcNAc(b1-6)]GalNAc
# Procedure, shortened: as §1
# [9] = target: Fuc(a1-2)[GalNAc(a1-3)]Gal(b1-4)GlcNAc(b1-3)Gal(b1-4)GlcNAc
# Procedure, shortened: as §1
# [10] = target: Fuc(a1-2)[GalNAc(b1-3)]Gal
# Procedure, shortened: as §1
# [11] = target: Fuc(a1-3)[Gal(b1-4)]GlcNAc(b1-3)Gal(b1-3)[Fuc(a1-4)]GlcNAc
# Procedure, shortened: as §1
# Gal(b1-2)Gal = target: Gal(b1-2)Gal
# Procedure, shortened: as §1
# [12] = target: Gal(b1-3)GalNAc(a1-3)[Fuc(a1-2)]Gal(b1-4)Glc
# Procedure, shortened: as §1
# [13] = target: Gal(b1-3)GlcNAc(b1-3)Gal(b1-4)GlcNAc(b1-3)Gal(b1-4)GlcNAc(b1-2)[Gal(b1-3)GlcNAc(b1-3)Gal(b1-4)GlcNAc(b1-3)Gal(b1-4)GlcNAc(b1-6)]Man(a1-6)[Gal(b1-3)GlcNAc(b1-3)Gal(b1-4)GlcNAc(b1-3)Gal(b1-4)GlcNAc(b1-2)Man(a1-3)]Man(b1-4)GlcNAc(b1-4)[Fuc(a1-6)]GlcNAc
# Procedure, shortened: as §1
# [14] = target: Gal(b1-3)GlcNAc(b1-3)Gal(b1-4)[Fuc(a1-3)]GlcNAc
# Procedure, shortened: as §1
# [15] = target: Gal(b1-3)[Fuc(a1-4)]GlcNAc(b1-3)Gal(b1-4)[Fuc(a1-3)]GlcNAc
# Procedure, shortened: as §1
# Gal(b1-4)Gal = target: Gal(b1-4)Gal
# Procedure, shortened: as §1
# [16] = target: Gal(b1-4)GalNAc(b1-3)[Fuc(a1-2)]Gal(b1-4)GlcNAc
# Procedure, shortened: as §1
# Gal(b1-4)Glc = target: Gal(b1-4)Glc
# Procedure, shortened: as §1
# Gal(b1-4)GlcNAc(b1-2)Man = target: Gal(b1-4)GlcNAc(b1-2)Man
# Procedure, shortened: as §1
# [17] = target: Gal(b1-4)GlcNAc(b1-2)Man(a1-3)[Gal(b1-4)GlcNAc(b1-2)Man(a1-6)][Gal(b1-4)GlcNAc(b1-4)]Man(b1-4)GlcNAc(b1-4)[Fuc(a1-6)]GlcNAc
# Procedure, shortened: as §1
# [18] = target: Gal(b1-4)GlcNAc(b1-2)Man(a1-3)[Man(a1-6)]Man(b1-4)GlcNAc(b1-4)GlcNAc
# Procedure, shortened: as §1
# [19] = target: Gal(b1-4)GlcNAc(b1-2)[Gal(b1-4)GlcNAc(b1-4)]Man(a1-3)[Gal(b1-4)GlcNAc(b1-2)Man(a1-6)]Man(b1-4)GlcNAc(b1-4)GlcNAc
# Procedure, shortened: as §1
# [20] = target: Gal(b1-4)GlcNAc(b1-2)[Gal(b1-4)GlcNAc(b1-4)]Man(a1-3)[GlcNAc(b1-4)][Gal(b1-4)GlcNAc(b1-2)[Gal(b1-4)GlcNAc(b1-6)]Man(a1-6)]Man(b1-4)GlcNAc(b1-4)GlcNAc
# Procedure, shortened: as §1
# [21] = target: Gal(b1-4)GlcNAc(b1-3)Gal(b1-4)GlcNAc(b1-2)Man(a1-3)[Gal(b1-4)GlcNAc(b1-3)Gal(b1-4)GlcNAc(b1-2)Man(a1-6)]Man(b1-4)GlcNAc(b1-4)[Fuc(a1-6)]GlcNAc
# Procedure, shortened: as §1
# [22] = target: Gal(b1-4)GlcNAc(b1-3)Gal(b1-4)GlcNAc(b1-2)[Gal(b1-4)GlcNAc(b1-3)Gal(b1-4)GlcNAc(b1-6)]Man(a1-6)[Gal(b1-4)GlcNAc(b1-3)Gal(b1-4)GlcNAc(b1-2)Man(a1-3)]Man(b1-4)GlcNAc(b1-4)GlcNAc
# Procedure, shortened: as §1
# [23] = target: Gal(b1-4)GlcNAc(b1-3)Gal(b1-4)GlcNAc(b1-3)Gal(b1-4)GlcNAc
# Procedure, shortened: as §1
# [24] = target: Gal(b1-4)GlcNAc(b1-6)GalNAc
# Procedure, shortened: as §1
# Gal6S(b1-4)GlcNAc6S = target: Gal6S(b1-4)GlcNAc6S
# Procedure, shortened: as §1
# GalNAc(b1-4)GlcNAc6S = target: GalNAc(b1-4)GlcNAc6S
# Procedure, shortened: as §1
binder,measurement,setting,value
B1,glycan array binding signal (z-score),[1],0.333
same,glycan array binding signal (z-score),[2],1.76
same,glycan array binding signal (z-score),[3],-0.575
same,glycan array binding signal (z-score),[4],0.558
same,glycan array binding signal (z-score),[5],-0.388
same,glycan array binding signal (z-score),[6],4.48
same,glycan array binding signal (z-score),[7],-0.23
same,glycan array binding signal (z-score),[8],-0.477
same,glycan array binding signal (z-score),[9],-0.302
same,glycan array binding signal (z-score),[10],-0.551
same,glycan array binding signal (z-score),[11],-0.144
same,glycan array binding signal (z-score),Gal(b1-2)Gal,-0.539
same,glycan array binding signal (z-score),[12],3.31
same,glycan array binding signal (z-score),[13],4.69
same,glycan array binding signal (z-score),[14],-0.471
same,glycan array binding signal (z-score),[15],-0.152
same,glycan array binding signal (z-score),Gal(b1-4)Gal,6.71
same,glycan array binding signal (z-score),[16],0.467
same,glycan array binding signal (z-score),Gal(b1-4)Glc,-0.205
same,glycan array binding signal (z-score),Gal(b1-4)GlcNAc(b1-2)Man,1.07
same,glycan array binding signal (z-score),[17],-0.652
same,glycan array binding signal (z-score),[18],3.75
same,glycan array binding signal (z-score),[19],0.034
same,glycan array binding signal (z-score),[20],-0.17
same,glycan array binding signal (z-score),[21],-0.278
same,glycan array binding signal (z-score),[22],5.21
same,glycan array binding signal (z-score),[23],0.308
same,glycan array binding signal (z-score),[24],-0.317
same,glycan array binding signal (z-score),Gal6S(b1-4)GlcNAc6S,-0.12
same,glycan array binding signal (z-score),GalNAc(b1-4)GlcNAc6S,4.64
